# In PubChem BioAssay (EPA / NIEHS):
# Inconclusive results are not listed. More than one record can exist for a structure, and the calls need not agree. Activity calls are given as the source filed them. How the source made its calls, unless noted: active means hit-call score of the fitted dose curve at least 0.9, where 1 is the maximum; inconclusive means response in the unintended direction; inactive means score below 0.9.
# Experiments:
# [1] = biological target: human Peroxisome Proliferator-activated Receptor alpha (PPARa), PPARA (gene 5465) (UniProt Q07869); experiment: ATG_PPARa_TRANS: Attagene TRANS-FACTORIAL HepG2 Assay for human Peroxisome Proliferator-activated Receptor alpha (PPARa) (AID 2283001)
# Chain of human Peroxisome Proliferator-activated Receptor alpha (PPARa), PPARA (gene 5465) (Q07869 whole entry, looked up, the tested form may be a part): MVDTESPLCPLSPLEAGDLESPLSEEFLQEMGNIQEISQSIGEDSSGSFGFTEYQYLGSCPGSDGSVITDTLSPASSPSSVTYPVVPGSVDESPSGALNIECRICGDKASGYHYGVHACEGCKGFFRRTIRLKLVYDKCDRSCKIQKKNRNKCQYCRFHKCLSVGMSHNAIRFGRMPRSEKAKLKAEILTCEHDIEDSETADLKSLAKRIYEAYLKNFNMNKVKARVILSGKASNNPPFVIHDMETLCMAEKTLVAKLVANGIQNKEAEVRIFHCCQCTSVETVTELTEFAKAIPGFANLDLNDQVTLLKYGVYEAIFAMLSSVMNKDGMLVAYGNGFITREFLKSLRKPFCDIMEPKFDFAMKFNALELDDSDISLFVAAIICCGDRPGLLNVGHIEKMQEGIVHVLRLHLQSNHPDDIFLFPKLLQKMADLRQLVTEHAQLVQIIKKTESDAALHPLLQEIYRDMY
# Outline: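 Reporter transcripts from GAL4-UAS units in transfected HepG2 were quantified 24 h after dosing. Detection used reverse transcription, PCR, fluorescent primer extension and capillary electrophoresis, with DMSO as baseline.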
# [2] = biological target: human Peroxisome Proliferator-activated Receptor delta (PPARd), PPARD (gene 5467) (UniProt Q03181); experiment: ATG_PPARd_TRANS: Attagene TRANS-FACTORIAL HepG2 Assay for human Peroxisome Proliferator-activated Receptor delta (PPARd) (AID 2283002)
# Chain of human Peroxisome Proliferator-activated Receptor delta (PPARd), PPARD (gene 5467) (Q03181 whole entry, looked up): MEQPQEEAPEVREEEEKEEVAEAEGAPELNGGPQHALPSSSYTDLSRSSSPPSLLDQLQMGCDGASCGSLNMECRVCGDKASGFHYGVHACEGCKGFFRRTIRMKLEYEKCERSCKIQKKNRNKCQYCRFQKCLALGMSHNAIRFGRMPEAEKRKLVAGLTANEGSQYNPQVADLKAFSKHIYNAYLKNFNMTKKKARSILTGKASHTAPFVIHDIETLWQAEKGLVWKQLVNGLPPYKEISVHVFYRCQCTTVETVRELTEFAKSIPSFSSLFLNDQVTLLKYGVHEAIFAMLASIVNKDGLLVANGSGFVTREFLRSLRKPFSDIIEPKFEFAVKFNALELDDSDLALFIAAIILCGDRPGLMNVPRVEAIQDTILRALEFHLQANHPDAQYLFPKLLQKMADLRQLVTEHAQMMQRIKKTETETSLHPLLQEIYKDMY
# Outline: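 Cell-based TRANS reporter: HepG2, transient MRTU transfection, 24 h exposure. Readout = reporter mRNA (RT-PCR/CE, 6-FAM). Gain-of-signal fit vs DMSO control.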
# [3] = biological target: Peroxisome proliferator-activated receptor gamma (Homo sapiens) (UniProt P37231); experiment: ATG_PPARg_TRANS: Attagene TRANS-FACTORIAL HepG2 Assay for human Peroxisome Proliferator-activated Receptor-gamma (PPARg) (AID 2283007)
# Chain of Peroxisome proliferator-activated receptor gamma (Homo sapiens) (P37231 whole entry, looked up): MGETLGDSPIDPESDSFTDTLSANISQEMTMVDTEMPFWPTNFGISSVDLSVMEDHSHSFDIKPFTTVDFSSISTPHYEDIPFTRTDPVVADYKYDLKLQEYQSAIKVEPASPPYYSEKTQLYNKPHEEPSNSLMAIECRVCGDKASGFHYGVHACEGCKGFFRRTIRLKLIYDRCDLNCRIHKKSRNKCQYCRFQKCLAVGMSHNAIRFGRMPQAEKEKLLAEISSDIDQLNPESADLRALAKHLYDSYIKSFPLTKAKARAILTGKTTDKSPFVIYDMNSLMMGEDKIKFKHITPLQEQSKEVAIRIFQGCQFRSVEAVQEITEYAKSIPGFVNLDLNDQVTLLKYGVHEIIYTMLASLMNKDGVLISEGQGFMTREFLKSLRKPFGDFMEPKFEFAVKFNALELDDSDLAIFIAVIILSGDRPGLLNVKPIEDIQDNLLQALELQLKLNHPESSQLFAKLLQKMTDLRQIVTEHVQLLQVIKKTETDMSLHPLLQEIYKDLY
# Outline: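 Human hepatoma HepG2, transient MRTU transfection, 24 h treatment. mRNA reporter signal by RT-PCR plus capillary electrophoresis, fluorescence detection; fitted for increase over DMSO negative control.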
# [4] = biological target: human RAR-related Orphan Receptor beta (RORb), RORB (gene 6096) (UniProt Q92753); experiment: ATG_RORb_TRANS: Attagene TRANS-FACTORIAL HepG2 Assay for human RAR-related Orphan Receptor beta (RORb) (AID 2283010)
# Chain of human RAR-related Orphan Receptor beta (RORb), RORB (gene 6096) (Q92753 whole entry, looked up, the tested form may be a part): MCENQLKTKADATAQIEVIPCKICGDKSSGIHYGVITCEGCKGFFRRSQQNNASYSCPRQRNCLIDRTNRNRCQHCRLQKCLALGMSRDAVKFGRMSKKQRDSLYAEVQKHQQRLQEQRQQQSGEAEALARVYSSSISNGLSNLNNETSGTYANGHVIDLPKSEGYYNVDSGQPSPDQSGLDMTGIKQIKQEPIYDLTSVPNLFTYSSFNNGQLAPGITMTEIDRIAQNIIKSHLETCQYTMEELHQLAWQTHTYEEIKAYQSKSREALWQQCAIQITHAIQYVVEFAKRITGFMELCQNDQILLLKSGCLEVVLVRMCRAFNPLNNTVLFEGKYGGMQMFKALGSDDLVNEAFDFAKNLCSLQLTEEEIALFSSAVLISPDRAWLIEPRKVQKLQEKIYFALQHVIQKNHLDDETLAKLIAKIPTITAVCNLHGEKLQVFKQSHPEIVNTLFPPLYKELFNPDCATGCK
# Outline: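 HepG2 cells were transiently transfected with multiplexed GAL4-UAS reporter units expressing chimeric nuclear receptor–GAL4 proteins, then dosed for 24 h. Reporter mRNA was quantified by RT-PCR with fluorescent labelling and capillary electrophoresis; gain of signal was fitted relative to DMSO.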
# [5] = biological target: Retinoic acid receptor RXR-alpha (Homo sapiens) (UniProt P19793); experiment: ATG_RXRa_TRANS: Attagene TRANS-FACTORIAL HepG2 Assay for human Retinoid X Receptor alpha (RXRa) (AID 2283012)
# Chain of Retinoic acid receptor RXR-alpha (Homo sapiens) (P19793 whole entry, looked up, the tested form may be a part): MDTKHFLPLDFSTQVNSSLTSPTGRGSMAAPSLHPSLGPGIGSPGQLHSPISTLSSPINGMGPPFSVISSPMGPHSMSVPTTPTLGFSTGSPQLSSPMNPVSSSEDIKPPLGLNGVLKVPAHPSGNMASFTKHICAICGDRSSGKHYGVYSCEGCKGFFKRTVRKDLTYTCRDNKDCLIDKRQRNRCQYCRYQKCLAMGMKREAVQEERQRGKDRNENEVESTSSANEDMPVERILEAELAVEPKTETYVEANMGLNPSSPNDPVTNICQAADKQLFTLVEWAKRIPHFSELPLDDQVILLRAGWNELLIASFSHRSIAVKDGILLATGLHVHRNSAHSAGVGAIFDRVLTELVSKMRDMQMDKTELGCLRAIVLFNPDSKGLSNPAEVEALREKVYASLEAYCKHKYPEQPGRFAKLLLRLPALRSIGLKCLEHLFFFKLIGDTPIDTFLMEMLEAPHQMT
# Outline: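 HepG2 cells transiently transfected with multiplexed GAL4-UAS reporter units and chimeric NR-GAL4 fusions, dosed 24 h. Reporter mRNA measured by RT-PCR, FAM labelling, HpaI digestion and capillary electrophoresis; gain-of-signal fitted relative to DMSO baseline.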
# [6] = biological target: human Retinoid X Receptor beta (RXRb), RXRB (gene 6257) (UniProt P28702); experiment: ATG_RXRb_TRANS: Attagene TRANS-FACTORIAL HepG2 Assay for human Retinoid X Receptor beta (RXRb) (AID 2283013)
# Chain of human Retinoid X Receptor beta (RXRb), RXRB (gene 6257) (P28702 whole entry, looked up, the tested form may be a part): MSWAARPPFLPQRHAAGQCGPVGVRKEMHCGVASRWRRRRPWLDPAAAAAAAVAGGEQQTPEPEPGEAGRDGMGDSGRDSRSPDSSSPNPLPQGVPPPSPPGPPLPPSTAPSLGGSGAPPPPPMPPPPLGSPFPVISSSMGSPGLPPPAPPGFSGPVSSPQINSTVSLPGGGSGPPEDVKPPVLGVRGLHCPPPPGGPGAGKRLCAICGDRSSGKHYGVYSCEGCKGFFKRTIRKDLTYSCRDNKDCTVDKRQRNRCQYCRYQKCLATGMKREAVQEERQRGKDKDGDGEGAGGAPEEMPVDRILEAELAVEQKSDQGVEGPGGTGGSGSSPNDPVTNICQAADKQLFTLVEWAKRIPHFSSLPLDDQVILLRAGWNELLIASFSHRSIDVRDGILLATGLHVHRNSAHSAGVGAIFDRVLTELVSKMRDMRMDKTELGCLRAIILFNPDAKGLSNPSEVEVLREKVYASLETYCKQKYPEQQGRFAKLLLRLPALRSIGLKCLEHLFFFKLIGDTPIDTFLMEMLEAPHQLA
# Outline: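 HepG2 cells transiently transfected with multiplexed reporter units driven by GAL4-UAS and exogenous chimeric NR-Gal4 proteins; treated 24 h. Reporter mRNA measured by RT-PCR, 6-FAM labelling and capillary electrophoresis; gain-of-signal fitted versus DMSO baseline.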
# [7] = biological target: human Thyroid Receptor alpha (THRa1), THRA (gene 7067) (UniProt P10827); experiment: ATG_THRa1_TRANS: Attagene TRANS-FACTORIAL HepG2 Assay for human Thyroid Receptor alpha (THRa1) (AID 2283014)
# Outline: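 Transient HepG2 transfection, NR-Gal4 chimera driving GAL4-UAS reporters; 24 h compound exposure; total RNA, oligo(dT) RT, PCR, fluorescent primer extension, capillary electrophoresis. Upward direction vs DMSO control.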
# [8] = biological target: Nuclear receptor subfamily 1 group I member 2 (Homo sapiens) (UniProt O75469); experiment: ATG_PXR_TRANS: Attagene TRANS-FACTORIAL HepG2 Assay for human Pregnane X Receptor (PXR) (AID 2283008)
# Outline: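 Fluorescence intensity of FAM-labelled, HpaI-digested reporter amplicons, separated by capillary electrophoresis, quantifies induction. HepG2 cells with PXR-Gal4 trans-reporter system were exposed 24 h; DMSO defines baseline.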
# [9] = biological target: human Retinoic Acid Receptor beta (RARb), RARB (gene 5915) (UniProt P10826); experiment: ATG_RARb_TRANS: Attagene TRANS-FACTORIAL HepG2 Assay for human Retinoic Acid Receptor beta (AID 2283004)
# Chain of human Retinoic Acid Receptor beta (RARb), RARB (gene 5915) (P10826 whole entry, looked up, the tested form may be a part): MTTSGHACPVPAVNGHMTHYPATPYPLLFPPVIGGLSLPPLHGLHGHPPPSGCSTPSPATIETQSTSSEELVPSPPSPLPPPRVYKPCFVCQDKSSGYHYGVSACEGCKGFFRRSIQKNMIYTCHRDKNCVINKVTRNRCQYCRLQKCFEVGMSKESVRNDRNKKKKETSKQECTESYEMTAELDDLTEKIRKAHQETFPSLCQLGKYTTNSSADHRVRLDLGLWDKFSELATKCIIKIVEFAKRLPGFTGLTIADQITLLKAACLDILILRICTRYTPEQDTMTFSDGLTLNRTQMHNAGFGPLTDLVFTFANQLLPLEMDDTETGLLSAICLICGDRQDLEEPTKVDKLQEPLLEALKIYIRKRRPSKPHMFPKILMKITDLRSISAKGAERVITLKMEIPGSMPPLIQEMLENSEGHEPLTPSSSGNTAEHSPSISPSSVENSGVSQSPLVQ
# Outline: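 Readout is reporter mRNA induction: RNA reverse-transcribed, PCR-amplified, FAM-labelled, HpaI-cut and resolved by capillary electrophoresis. Transiently transfected HepG2 cells carrying exogenous NR–Gal4 chimeras were dosed for 24 h; activity fitted upward relative to DMSO.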
# [10] = biological target: Retinoic acid receptor alpha (Homo sapiens) (UniProt P10276); experiment: ATG_RARa_TRANS: Attagene TRANS-FACTORIAL HepG2 Assay for human Retinoic Acid Receptor alpha (RARa) (AID 2283005)
# Chain of Retinoic acid receptor alpha (Homo sapiens) (P10276 whole entry, looked up, the tested form may be a part): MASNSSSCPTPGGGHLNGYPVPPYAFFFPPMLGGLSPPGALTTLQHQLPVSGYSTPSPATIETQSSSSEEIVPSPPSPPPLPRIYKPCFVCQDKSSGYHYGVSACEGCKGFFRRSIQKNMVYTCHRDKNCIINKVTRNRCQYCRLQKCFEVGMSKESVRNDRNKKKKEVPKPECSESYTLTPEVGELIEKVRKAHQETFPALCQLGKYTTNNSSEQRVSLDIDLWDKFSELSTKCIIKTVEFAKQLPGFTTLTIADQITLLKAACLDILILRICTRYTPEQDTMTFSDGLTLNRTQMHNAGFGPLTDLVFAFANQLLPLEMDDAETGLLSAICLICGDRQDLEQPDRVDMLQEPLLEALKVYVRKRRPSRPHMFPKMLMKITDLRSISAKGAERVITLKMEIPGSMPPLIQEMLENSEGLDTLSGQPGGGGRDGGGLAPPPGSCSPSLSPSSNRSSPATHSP
# Outline: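 Reporter transcripts, measured by RT-PCR with fluorescent labeling and capillary electrophoresis after 24 h dosing, reflect activity of an exogenous human RARa–GAL4 fusion in transiently transfected HepG2. Fitted for increase relative to DMSO.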
# [11] = biological target: human Retinoic Acid Receptor gamma (RARg), RARG (gene 5916) (UniProt P13631); experiment: ATG_RARg_TRANS: Attagene TRANS-FACTORIAL HepG2 Assay for human Retinoic Acid Receptor gamma (RARg) (AID 2283009)
# Chain of human Retinoic Acid Receptor gamma (RARg), RARG (gene 5916) (P13631 whole entry, looked up, the tested form may be a part): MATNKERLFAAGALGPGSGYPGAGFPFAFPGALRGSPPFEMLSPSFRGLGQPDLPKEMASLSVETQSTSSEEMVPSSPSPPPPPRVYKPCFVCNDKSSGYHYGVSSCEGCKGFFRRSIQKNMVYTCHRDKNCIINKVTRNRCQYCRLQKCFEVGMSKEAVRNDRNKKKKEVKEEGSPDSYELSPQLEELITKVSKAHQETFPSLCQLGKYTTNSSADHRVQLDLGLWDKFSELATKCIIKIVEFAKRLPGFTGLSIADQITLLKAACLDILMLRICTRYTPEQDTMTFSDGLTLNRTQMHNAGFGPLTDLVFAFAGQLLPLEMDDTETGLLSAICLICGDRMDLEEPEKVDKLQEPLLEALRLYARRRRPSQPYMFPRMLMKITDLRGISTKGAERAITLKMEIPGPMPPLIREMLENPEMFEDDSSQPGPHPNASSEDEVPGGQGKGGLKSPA
# Outline: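 HepG2 cells transiently transfected with multiplexed reporter units expressing chimeric RARg-GAL4 and GAL4-UAS-driven reporters; 24 h compound exposure. Reporter mRNA quantified by RT-PCR with fluorescent labelling and capillary electrophoresis; gain-of-signal fitted relative to DMSO baseline.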
# [12] = BSK_4H_Eotaxin3: BioMAP Diversity Plus: 4H Assay for Eotaxin 3 Biomarker Activity (AID 2283000; active means hit-call score of the fitted dose curve at least 0.9, where 1 is the maximum; inactive means score below 0.9;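 further: CCL26 protein level quantified by ELISA in parallel with SRB cytotoxicity check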); details: primary human endothelial cells (HUVEC); actives raise or lower the signal
# Outline: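 Readout is Eotaxin-3 (CCL26) level by ELISA in primary human umbilical vein endothelial cells harvested 24 h after chemical exposure; activity fitted in both directions against DMSO control.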
# [13] = read-out: Intercellular Adhesion Molecule 1 (ICAM1), ICAM1 (gene 3383); experiment: BSK_3C_ICAM1: BioMAP Diversity Plus: 3C Assay for Intercellular Adhesion Molecule 1 (ICAM1) Biomarker Activity (AID 2283003; active means hit-call score of the fitted dose curve at least 0.9, where 1 is the maximum; inactive means score below 0.9); details: primary human endothelial cells (HUVEC); actives raise or lower the signal
# Outline: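 Primary human umbilical vein endothelial cells in the BioMAP 3C system were exposed to chemicals for 24 h, then ICAM-1 was quantified by ELISA. Activity was fitted bidirectionally against the DMSO negative control baseline.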
# [14] = BSK_3C_Proliferation: Cell Proliferation Assessment in the BioMAP Diversity Plus: 3C Assay (AID 2283006; active means hit-call score of the fitted dose curve at least 0.9, where 1 is the maximum; inactive means score below 0.9); details: primary human endothelial cells (HUVEC)
# Outline: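 Human umbilical vein endothelial cells were grown sub-confluent and exposed to chemical for 48 h, then fixed with 10% TCA and stained with 0.1% sulforhodamine B; absorbance at 560 nm gave relative cell number, fitted bidirectionally against DMSO baseline.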
# [15] = read-out: E-selectin (Homo sapiens) (UniProt P16581); experiment: BSK_3C_Eselectin: BioMAP Diversity Plus: 3C Assay for Eselectin Biomarker Activity (AID 2283015; active means hit-call score of the fitted dose curve at least 0.9, where 1 is the maximum; inactive means score below 0.9;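 further: cell surface E-selectin protein quantified by ELISA 24 h after dosing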); details: primary human endothelial cells (HUVEC); actives raise or lower the signal
# Outline: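 HUVEC, 3C stimulation; compound exposure 24 h; E-selectin by ELISA; gain- or loss-of-signal fitted bidirectionally vs DMSO baseline.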
# [16] = read-out: Interleukin-1 alpha (IL1a), IL1A (gene 3552); experiment: BSK_BE3C_IL1a: BioMAP Diversity Plus: BE3C Assay for Interleukin-1 alpha (IL1a) Biomarker Activity (AID 2283016; active means hit-call score of the fitted dose curve at least 0.9, where 1 is the maximum; inactive means score below 0.9); details: primary human bronchial epithelial cells; actives raise or lower the signal
# Outline: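 Human primary bronchial epithelial cells (BE3C system) were dosed with compound and IL-1a measured by ELISA 24 h later. Activity was fitted bidirectionally against DMSO baseline; cytotoxicity was tracked in parallel cultures by SRB total-protein staining.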
# [17] = read-out: Monocyte Chemoattractant Protein-1 (MCP1), CCL2 (gene 6347); experiment: BSK_3C_MCP1: BioMAP Diversity Plus: 3C Assay for Monocyte Chemoattractant Protein-1 (MCP1) Biomarker Activity (AID 2283017; active means hit-call score of the fitted dose curve at least 0.9, where 1 is the maximum; inactive means score below 0.9); details: primary human endothelial cells (HUVEC); actives raise or lower the signal
# Outline: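 HUVEC, 3C system; 24 h chemical exposure; MCP-1 by ELISA; bidirectional curve fit vs DMSO baseline.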
# [18] = read-out: Monocyte Chemoattractant Protein-1 (MCP1), CCL2 (gene 6347); experiment: BSK_4H_MCP1: BioMAP Diversity Plus: 4H Assay for Monocyte Chemoattractant Protein-1 (MCP1) Biomarker Activity (AID 2283018; active means hit-call score of the fitted dose curve at least 0.9, where 1 is the maximum; inactive means score below 0.9); details: primary human endothelial cells (HUVEC); actives raise or lower the signal
# Outline: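 Human umbilical vein endothelial cells (4H system) dosed with chemical; MCP-1 measured by ELISA 24 h after dosing. Bidirectional curve fitting against DMSO negative control as baseline; parallel SRB total-protein staining tracks overt cytotoxicity.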
# [19] = read-out: Human Leukocyte Antigen - DR isotype (HLADR), HLA-DRA (gene 3122); experiment: BSK_3C_HLADR: BioMAP Diversity Plus: 3C Assay for Human Leukocyte Antigen - DR isotype (HLADR) Biomarker Activity (AID 2283019; active means hit-call score of the fitted dose curve at least 0.9, where 1 is the maximum; inactive means score below 0.9;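 further: ELISA of cell-surface HLA-DR on HUVEC 24 h after dosing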); details: primary human endothelial cells (HUVEC); actives raise or lower the signal
# Outline: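 HUVEC, 3C stimulation, 24 h post-dose; HLA-DR by ELISA; bidirectional curve fit vs DMSO baseline; gain or loss of signal scored.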
# [20] = biological target: human RAR-related Orphan Receptor gamma (RORg), RORC (gene 6097) (UniProt P51449); experiment: ATG_RORg_TRANS: Attagene TRANS-FACTORIAL HepG2 Assay for human RAR-related Orphan Receptor gamma (RORg) (AID 2283011)
# Chain of human RAR-related Orphan Receptor gamma (RORg), RORC (gene 6097) (P51449 whole entry, looked up, the tested form may be a part): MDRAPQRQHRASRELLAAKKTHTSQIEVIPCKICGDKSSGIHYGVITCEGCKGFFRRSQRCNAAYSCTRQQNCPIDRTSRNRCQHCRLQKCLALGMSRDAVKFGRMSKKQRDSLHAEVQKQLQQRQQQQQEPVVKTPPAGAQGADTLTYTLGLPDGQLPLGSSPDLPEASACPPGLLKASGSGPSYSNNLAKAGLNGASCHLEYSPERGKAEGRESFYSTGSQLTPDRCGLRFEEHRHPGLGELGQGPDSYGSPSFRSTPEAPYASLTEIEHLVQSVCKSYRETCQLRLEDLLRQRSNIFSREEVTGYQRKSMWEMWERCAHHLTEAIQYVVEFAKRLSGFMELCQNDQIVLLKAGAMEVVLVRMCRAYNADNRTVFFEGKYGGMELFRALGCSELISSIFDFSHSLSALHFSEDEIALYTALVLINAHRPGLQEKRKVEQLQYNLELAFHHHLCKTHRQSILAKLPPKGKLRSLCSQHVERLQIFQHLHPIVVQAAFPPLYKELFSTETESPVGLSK
# Outline: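 Transient MRTU transfection of HepG2 (TRANS format, exogenous NR-Gal4 chimera). 24 h dosing. Total RNA → oligo(dT) RT → PCR → 6-FAM labelling → HpaI cut → CE. Gain vs DMSO.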
smiles,measurement,setting,value
CCCCCC=O,outcome,[1],inactive
same,outcome,[2],inactive
same,outcome,[3],inactive
same,outcome,[4],inactive
same,outcome,[5],inactive
same,outcome,[6],inactive
same,outcome,[7],inactive
CN(C)Cc1ccccc1O,outcome,[2],inactive
same,outcome,[3],inactive
same,outcome,[8],inactive
same,outcome,[6],inactive
same,outcome,[7],inactive
CC/C=C\CCOC(=O)c1ccccc1,outcome,[1],inactive
same,outcome,[9],inactive
same,outcome,[10],inactive
same,outcome,[3],inactive
same,outcome,[8],inactive
same,outcome,[11],inactive
same,outcome,[4],inactive
same,outcome,[5],inactive
same,outcome,[6],inactive
Cc1cc(C)cc(O)c1,outcome,[1],inactive
same,outcome,[10],inactive
same,outcome,[3],inactive
same,outcome,[8],inactive
same,outcome,[11],inactive
same,outcome,[4],inactive
same,outcome,[5],inactive
same,outcome,[6],inactive
same,outcome,[7],inactive
CC(CCl)OP(=O)(OC(C)CCl)OC(C)CCl (stereo unspecified),outcome,[12],inactive
same,outcome,[13],inactive
same,outcome,[14],inactive
same,outcome,[3],inactive
same,outcome,[11],inactive
same,outcome,[5],inactive
same,outcome,[6],inactive
same,outcome,[15],inactive
same,outcome,[16],inactive
same,outcome,[17],inactive
same,outcome,[18],inactive
same,outcome,[19],inactive
OC[C@@H](O)[C@@H](O)[C@H](O)[C@@H](O)CO,outcome,[10],inactive
same,outcome,[3],inactive
same,AC50,[8],12.5 µM (active)
same,outcome,[11],inactive
same,outcome,[20],inactive
same,outcome,[5],inactive
same,AC50,[6],35.1 µM (active)
same,outcome,[6],inactive
O=C(OCCOCCOCCOC(=O)c1ccccc1)c1ccccc1,outcome,[3],inactive
same,outcome,[20],inactive
same,outcome,[6],inactive
CCCCCCOC(=O)c1ccccc1,outcome,[2],inactive
same,outcome,[11],inactive
same,outcome,[5],inactive
CC(C)c1ccccc1N,outcome,[1],inactive
same,outcome,[3],inactive
same,outcome,[4],inactive
same,outcome,[6],inactive
CCCCCCS,outcome,[1],inactive
same,outcome,[2],inactive
same,outcome,[10],inactive
same,outcome,[3],inactive
same,outcome,[8],inactive
same,outcome,[11],inactive
same,outcome,[20],inactive
same,outcome,[5],inactive
same,AC50,[6],100 µM (active)
COC(=O)C1CCC(C(=O)OC)CC1 (stereo unspecified),outcome,[1],inactive
same,outcome,[2],inactive
same,outcome,[9],inactive
same,outcome,[3],inactive
same,outcome,[8],inactive
same,outcome,[11],inactive
same,outcome,[5],inactive
same,outcome,[6],inactive
Nc1ccc(S(=O)(=O)Nc2nccs2)cc1,outcome,[1],inactive
same,outcome,[2],inactive
same,outcome,[3],inactive
same,outcome,[11],inactive
same,outcome,[4],inactive
same,outcome,[6],inactive
CCC(=O)OCCc1ccccc1,outcome,[8],inactive
same,outcome,[4],inactive
same,outcome,[5],inactive
CC(Cc1ccc(O)c(O)c1)C(C)Cc1ccc(O)c(O)c1 (stereo unspecified),AC50,[3],19.3 µM (active)
same,outcome,[20],inactive
same,outcome,[5],inactive
Cc1cccc(N(C)C)c1,outcome,[3],inactive
same,outcome,[11],inactive
same,outcome,[4],inactive
same,outcome,[20],inactive
CC/C=C\CCOC(C)=O,outcome,[1],inactive
same,outcome,[8],inactive
same,outcome,[20],inactive
